Source: the supplement of paper PMC12340641
Where a name gives a salt, the structure may show the parent alone.

Experiments:
[1] = biological target: IKZF1 (dCK*-IKZF1 fusion in HEK293FT) (UniProt Q13422); experiment: inhibition of IKZF1 HTRF signal (DMSO = 0%, pomalidomide 10 uM = 100%); higher = lower IKZF1 protein level; settings: compound concentration: 5 uM, overnight (~20 h)
How it was run: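 Values are percent inhibition of IKZF1 signal, normalised plate by plate against vehicle and a reference degrader. HEK293FT cells stably expressing an IKZF1 fusion were seeded at 2000 per well in 384-well plates and exposed to 5 μM compound in single wells overnight at 37 °C. After 30 min lysis at room temperature, lysates were incubated overnight with a commercial HTRF total-IKZF1 antibody kit, and the background-subtracted 665/620 nm time-resolved FRET ratio was read. On each plate, vehicle was set at 0% and the reference degrader at 100%.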

[2] = tested on: HEK293FT dCK*-only; experiment: relative growth in counter assay (no AraC = 100%, AraC + DMSO = 0%); higher = more growth rescue independent of IKZF1; settings: compound concentration: 5 uM; AraC concentration: 0.3 uM; overnight pretreatment + 4 days AraC
How it was run: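 This counter assay used HEK293FT cells expressing only an engineered kinase construct, seeded at 300 per well in 384-well plates. Compound was added at 5 μM 2 h after seeding, and after overnight at 37 °C the cells received a nucleoside suicide substrate at 0.3 μM plus medium for 4 days. On day 5, nuclei stained with Hoechst 33342 were counted by imaging, and relative growth was normalised per plate; wells without suicide substrate were set at 100% and wells with substrate plus vehicle at 0%.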

[3] = tested on: HEK293FT dCK*-IKZF1; experiment: relative growth recovery (pomalidomide 10 uM = 100%, DMSO = 0%); higher = more growth rescue (IKZF1 fusion degradation); settings: compound concentration: 5 uM; AraC concentration: 0.3 uM; overnight pretreatment + 4 days AraC
How it was run: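 HEK293FT cells stably expressing an engineered deoxycytidine kinase–IKZF1 fusion were seeded at 300 per well in 384-well plates and given 5 μM compound 2 h later. After overnight incubation at 37 °C, a nucleoside suicide substrate at 0.3 μM was added with medium for 4 days, and on day 5 Hoechst 33342-stained nuclei were counted by whole-well imaging. Growth recovery was normalised per plate between a reference degrader and vehicle, set to 100% and 0% respectively, and the values are means of duplicates run on different days.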

Chain of IKZF1 (dCK*-IKZF1 fusion in HEK293FT) (Q13422 whole entry, looked up, the tested form may be a part): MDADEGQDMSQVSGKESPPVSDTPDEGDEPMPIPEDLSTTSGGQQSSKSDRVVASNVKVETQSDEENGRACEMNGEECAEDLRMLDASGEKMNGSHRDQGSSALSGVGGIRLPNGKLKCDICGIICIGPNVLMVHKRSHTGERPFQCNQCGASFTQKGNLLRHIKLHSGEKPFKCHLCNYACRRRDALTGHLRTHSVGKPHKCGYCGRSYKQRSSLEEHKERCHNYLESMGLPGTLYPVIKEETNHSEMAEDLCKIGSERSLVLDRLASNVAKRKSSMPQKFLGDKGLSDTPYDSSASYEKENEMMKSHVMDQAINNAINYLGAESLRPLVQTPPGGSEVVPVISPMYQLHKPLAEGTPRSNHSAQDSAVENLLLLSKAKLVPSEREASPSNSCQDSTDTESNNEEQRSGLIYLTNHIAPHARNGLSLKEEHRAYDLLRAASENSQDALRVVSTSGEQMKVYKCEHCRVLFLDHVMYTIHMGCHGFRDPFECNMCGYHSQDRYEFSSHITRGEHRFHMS

SMILES | inhibition of IKZF1 HTRF signal [1] [%] | relative growth in counter assay [2] [%] | relative growth recovery [3] [%]
C/C(=N\NC(=S)N1CCC1)c1ccccn1 | -11.1 | -34.6 | -12.9
CN1CCN(C2=Nc3ccccc3Sc3ccc(Cl)cc32)CC1 [Clothiapine] | 23.7 | 0.53 | 0.605
Cc1nnsc1C(=O)Nc1ccc(-n2nc(C(F)(F)F)cc2C(F)(F)F)cc1 | -28.9 | 3.65 | 0.005
Oc1c(I)cc(I)c2cccnc12 | -30.6 | -11.2 | -3.46
CCc1ccc(OCc2ccccc2C(=O)Nc2ccc3nc(C)cc(N)c3c2)cc1 | 41.1 | -34.6 | -14.6
Nc1nc2c(ccc3ccccc32)s1 | -31 | 4.08 | 0.375
C=C1/C(=C\C=C2/CCC[C@]3(C)[C@@H]([C@H](C)CCCC(C)(C)O)CC[C@@H]23)C[C@@H](O)C[C@@H]1O [Calcitriol (Rocaltrol)] | 7.56 | 31.2 | 4.81
ClC1=CC=CC(NC2=C3C(N(C(C)C)C=N3)=NC(N[C@H]([C@@H](C)C)CO)=N2)=C1 [purvalanol-a] | -35.2 | 2.99 | -1.66
CC1=C(/C=C/C(C)=C/C=C/C(C)=C/C(=O)Nc2ccc(O)cc2)C(C)(C)CCC1 [Fenretinide] | -30.4 | -13.7 | -1.99
CN1CCN(Cc2ccc(-c3cnc4[nH]cc(-c5ccc6[nH]ccc6c5)c4c3)cc2)CC1 | -32.6 | -34.1 | -11.6
COc1cccc2c1C(=O)c1c(O)c3c(c(O)c1C2=O)C[C@@](O)(C(=O)CO)C[C@@H]3O[C@H]1C[C@H](N)[C@@H](O)[C@H](C)O1 [Epirubicin Hydrochloride] | 52.4 | -34.5 | -13.7
COc1cccc2c(O)c3c(O)c4c(c(O)c3c(O)c12)=C(O[C@H]1C[C@H](N)[C@@H](O)[C@H](C)O1)C[C@](O)(C(=O)CO)C=4 [Epirubicin HCl] | 24 | -34.6 | -13.6
CO[C@H]1CC[C@H](N2C(=O)CNc3ncc(-c4ccc(C(C)(C)O)nc4)nc32)CC1 | -19.1 | -9.67 | -7.24
C=C1/C(=C\C=C2/CCC[C@]3(C)[C@@H]([C@H](C)/C=C/[C@H](C)C(C)(C)O)CC[C@@H]23)C[C@@H](O)C[C@@H]1O [Ercalcitriol] | -35 | 19.8 | 6.62
CCCCCCCCNC(C)C(O)c1ccc(SC(C)C)cc1 (stereo unspecified) | -32.8 | 7.28 | -0.84
Cn1c(=O)n(-c2ccc(C(C)(C)C#N)cc2)c2c3cc(-c4cnc5ccccc5c4)ccc3ncc21 [Dactolisib (BEZ235, NVP-BEZ235)] | 46.7 | -20.5 | -7.88
CC1(C)Oc2ccc(C#N)cc2[C@@H](N2CCCC2=O)[C@@H]1O.CC1(C)Oc2ccc(C#N)cc2[C@H](N2CCCC2=O)[C@H]1O [levcromakalim] | -32.9 | 4.22 | -0.84
CC(=O)c1ccc(S(=O)(=O)NC(=O)NC2CCCCC2)cc1 | -56.1 | 5.07 | 1.03
O=C(NC(NC(=S)Nc1ccc(F)c([N+](=O)[O-])c1)C(Cl)(Cl)Cl)C(c1ccccc1)c1ccccc1 (stereo unspecified) | -19.4 | -20.4 | -10.6
CN(C)CC/C=C1/c2ccccc2Sc2ccc(Cl)cc21 | -9.91 | 11.5 | -0.74
S=C=Nc1ccc(N=C=S)cc1 | 20.8 | 3.25 | -1.61
CNCC(O)c1ccc(O)c(O)c1 (racemic) [DL-Adrenaline] | 10.3 | -3.86 | -4.26
C[C@H]1NCc2cc(-c3ccc4c(=O)c(C(=O)O)cn(C5CC5)c4c3OC(F)F)ccc21 [Garenoxacin (Mesylate hydrate)] | -29 | -3.04 | -1.59
COc1nccnc1NS(=O)(=O)c1ccc(N)cc1 [sulfametopyrazine] | 6.66 | -7.5 | -1.09
COc1cc([C@@H]2c3cc4c(cc3C(O[C@@H]3O[C@@H]5CO[C@@H](c6cccs6)OC5[C@H](O)[C@H]3O)C3COC(=O)[C@@H]32)OCO4)cc(OC)c1O (stereo partly specified) | 16.8 | -34.5 | -13.1
Nc1ccc(/N=N/c2ccccc2)c(N)n1 | -28.9 | -3.22 | -1.03
COc1ccc(C2CC(c3c(O)cc(C)oc3=O)=NCCS2)c(OC)c1 (stereo unspecified) | -11 | -32.5 | -10.9
